Inconclusive results are not listed. Where a call stands in place of a potency, no number is given. Values without a mark were called inactive. The source made the active and inactive calls. The call rests on the fitted dose curve; in most records, active means well fitted activation curve with a large enough effect in the signal ratio in the repeat runs (not every such curve was filed as active); inconclusive means weak or mixed curves; inactive means flat fitted curve, though single readings scatter; the % refers to the signal ratio.

The assay is described as follows: qHTS assay to identify small molecule agonists of the TGF-beta/Smad signaling pathway (AID 1346859). As to conditions: SBE-bla HEK293T, TGF-beta/Smad beta-lactamase reporter, 5 h; series mostly up to 76.8 µM; activation: at the top concentration. An excerpt: U.S. Tox21 Program National Center for Advancing Translational Sciences [NCATS] NIH Chemical Genomics Center [NCGC] U.S. Environmental Protection Agency [EPA] National Institutes of Environmental Health Sciences [NIEHS] National Toxicology Program [NTP] U.S. Food and Drug Administration [FDA] Tox21 Assay Overview: Transforming growth factor beta (TGF-beta) superfamily consists of a large number of structurally related dimeric proteins that act as hormones or local mediators in regulating a wide range of biological functions. This superfamily includes TGF-betas themselves, the bone morphogenetic proteins (BMPs) and the activins. These ligands induce oligomerization of serine/threonine receptor kinases and phosphorylate the cytoplasmic signaling molecules of Smad protein family. CellSensor SBE-bla HEK 293T cell line (Life Technologies, Carlsbad, CA), responsive to TGF-beta was used to screen Tox21 10K compound library for identification of agonists/antagonists of the Smad signaling pathway. This cell line contains a beta-lactamase reporter gene under control of the Smad binding element (SBE) stably integrated into HEK 293T cells.
Tox21 Assay Protocol Summary: SBE-bla HEK 293T cells were dispensed at 4,000/well in 6 uL of assay medium into black wall/clear-bottom 1536-well plates using a Multidrop Combi (ThermoFisher Scientific, Waltham, MA) dispenser. After the assay plates were incubated at 37 C and 5% CO2 for an overnight, 23 nL of compounds dissolved in DMSO, positive controls or DMSO only was transferred to the assay plate by a Pintool station (Kalypsys, San Diego, CA). The assay plates were incubated at 37 C and 5% CO2 for 5 hr. One uL of LiveBLAzer B/G FRET substrate (Life Technologies) was added using a Flying Reagent Dispenser (Aurora Discovery, San Diego, CA) and the plates were incubated at room temperature for 2 hr. Fluorescence intensity (405 nm excitation, 460 nm and 530 nm emissions) was measured using an Envision plate reader (PerkinElmer, Shelton, CT).
Take `COc1ccc(C=O)cc1OC`: the “activation” value was -0.0218%. On to `CCNc1nc(Cl)nc(NC(C)(C)C#N)n1`, for which the Potency result was “inactive”. The same measure, in the same setting: as for `CC(C)(C#N)N=NC(C)(C)C#N`, the entry is “inactive”; as for `CCOP(=S)(OCC)SCSC(C)(C)C`, “inactive”; as for `COC(=O)Nc1nc2ccccc2[nH]1`, “inactive”. The same measure, in the same setting: in the case of `O=NN(c1ccccc1)c1ccccc1` it was “inactive”; in that of `CCCCCCCCCCCCCl`, “inactive”; in that of `CNC(=S)S`, “inactive”. The same measure, in the same setting: in the case of `COP(=S)(OC)Oc1ccc(S(=O)(=O)N(C)C)cc1` it was “inactive”; in that of `CC(C)Nc1ccc(Nc2ccccc2)cc1`, “inactive”.

For `N#CCCCCC#N`, the Potency result was “inactive”. The same measure, in the same setting: as for `COP(=S)(OC)Oc1ccc(Sc2ccc(OP(=S)(OC)OC)cc2)cc1`, the entry is “inactive”. For `[CH3][Sn]([Cl])([Cl])[Cl]`, the Potency result was “inactive”. As to `Nc1ccc2ccccc2c1`, the Potency result is “inactive”. Still for that read-out and setting: in the case of `CSc1nc(NC(C)C)nc(NC(C)C)n1` it was “inactive”. On the same count and under the same terms, as for `CCCCCCCCCC(CC)c1ccc(S(=O)(=O)O)cc1` (stereo not given), the entry is “inactive”; as for `O=C1Nc2ccc(Cl)cc2C(c2ccccc2)=NC1O` (stereo not given), “inactive”. Same read-out and setting: in the case of `CC(C)(c1ccccc1)c1ccc(O)cc1` it was “inactive”; in that of `Nc1ccc([N+](=O)[O-])cc1N`, “inactive”; in that of `Cc1cc(Cl)ccc1N=CN(C)C`, “inactive”. Take `Brc1ccc(Br)cc1`: the Potency result is “inactive”. For the compound `CCOP(=S)(OCC)OP(=S)(OCC)OCC`, the Potency result was “inactive”.

Consider `O=[N+]([O-])/N=C1\NCCN1Cc1ccc(Cl)nc1`, for which the Potency entry was “inactive”.

As to `C[N+](C)(C)C`, the Potency entry was “inactive”. Take `CC(C)(O)C#N`: the Potency result was “inactive”.

Take `CCOP(=S)(OCC)SCn1c(=O)oc2cc(Cl)ccc21`: the Potency result was “inactive”. On the same count and under the same terms, in the case of `OCCOCCO` it was “inactive”; in that of `CC(C)COC(=O)c1ccccc1C(=O)OCC(C)C`, “inactive”; in that of `CCOC(=O)c1ccccc1N`, “inactive”.

For `CC(C)CON=O`, the Potency entry is “inactive”. The same measure, in the same setting: as for `ClC(Cl)(Cl)c1ccccc1`, the entry is “inactive”.

For the compound `CC(C)Nc1nc(Cl)nc(NC(C)C)n1`, the Potency result was “inactive”.

For `COP(=S)(OC)SCn1nnc2ccccc2c1=O`, the Potency result is “inactive”.

As for `CC(C)(O)C(=O)Nc1ccc([N+](=O)[O-])c(C(F)(F)F)c1`, the “activation” value is -6.02% [at 35.3 µM].

As to `CCCCSP(=O)(SCCCC)SCCCC`, the Potency entry was “inactive”. On the same count and under the same terms, in the case of `C=CC(Cl)CCl` (stereo not given) it was “inactive”. Take `CCOS(=O)(=O)OCC`: the Potency result was “inactive”.

With `COc1ccc(CO)cc1`, the Potency entry is “inactive”.

Turning to `C=CC(=O)OCC(CC)(COC(=O)C=C)COC(=O)C=C`, the Potency result is “inactive”. On the same count and under the same terms, as for `OC(c1ccc(Cl)cc1)(c1cncnc1)c1ccccc1Cl` (stereo not given), the entry is “inactive”.

Source of the values: PubChem BioAssay (Tox21).
